According to the supplement of paper PMC3545927:
Some of the results follow. The true hit rate is not given.

Target: furin, P09958
Experiment: furin cleavage Z-score vs untreated control; higher = more cleavage, active = 3.5 or more, inactive = 1 or less, 8 variable residues between constant flanks
In short: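 Magnetic beads held 8-mer peptides by the N-terminus, each fused to a cDNA oligonucleotide, and purified furin was added for 7.5, 15 or 30 min. Released DNA was sequenced after PCR adapter tagging. The cleavage Z-score is the log count relative to furin-free reactions, lowess-adjusted and divided by median absolute deviation.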
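Further: purified furin at 1:10 enzyme:substrate in 50 mM HEPES pH 7.5.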

Sequence of furin, P09958 (P09958 whole entry): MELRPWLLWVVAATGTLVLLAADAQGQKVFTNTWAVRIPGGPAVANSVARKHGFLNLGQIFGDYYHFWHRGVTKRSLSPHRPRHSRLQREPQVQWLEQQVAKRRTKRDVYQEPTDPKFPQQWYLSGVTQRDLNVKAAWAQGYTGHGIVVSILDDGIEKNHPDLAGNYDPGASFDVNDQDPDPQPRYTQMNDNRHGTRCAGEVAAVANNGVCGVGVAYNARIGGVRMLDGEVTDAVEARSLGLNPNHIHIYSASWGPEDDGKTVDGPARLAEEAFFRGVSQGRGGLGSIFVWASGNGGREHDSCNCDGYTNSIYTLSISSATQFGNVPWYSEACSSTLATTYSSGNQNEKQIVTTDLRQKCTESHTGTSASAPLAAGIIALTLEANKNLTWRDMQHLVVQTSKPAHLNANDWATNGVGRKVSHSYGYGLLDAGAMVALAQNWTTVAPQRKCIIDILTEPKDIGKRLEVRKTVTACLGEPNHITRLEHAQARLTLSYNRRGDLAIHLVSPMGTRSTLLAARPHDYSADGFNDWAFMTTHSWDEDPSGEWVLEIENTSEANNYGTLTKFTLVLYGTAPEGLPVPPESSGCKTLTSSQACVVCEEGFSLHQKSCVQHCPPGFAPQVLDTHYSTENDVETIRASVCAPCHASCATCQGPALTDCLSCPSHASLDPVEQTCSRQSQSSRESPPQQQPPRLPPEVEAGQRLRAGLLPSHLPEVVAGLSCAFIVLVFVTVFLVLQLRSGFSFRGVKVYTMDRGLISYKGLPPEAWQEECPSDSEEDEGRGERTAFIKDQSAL

B1: HC2561 (peptide)
chain: CASTPCSANLAGNASASA
7.5 min
  furin cleavage Z-score: 0.829 (inactive)
15 min
  furin cleavage Z-score: 0.852 (inactive)
30 min
  furin cleavage Z-score: 0.011 (inactive)

B2: HC1459 (peptide)
chain: CADVVTKLPLAGNASASA
7.5 min
  furin cleavage Z-score: 0.775 (inactive)
15 min
  furin cleavage Z-score: 0.418 (inactive)
30 min
  furin cleavage Z-score: 0.0796 (inactive)

B3: FS-619 (peptide)
chain: CAPKARRKRYAGNASASA
7.5 min
  furin cleavage Z-score: 11.3 (active)
15 min
  furin cleavage Z-score: 13.4 (active)
30 min
  furin cleavage Z-score: 11.2 (active)

B4: HC1540 (peptide)
chain: CAFTEAMTRYAGNASASA
7.5 min
  furin cleavage Z-score: 1.26
15 min
  furin cleavage Z-score: -0.149 (inactive)
30 min
  furin cleavage Z-score: -0.331 (inactive)

B5: FS-958 (peptide)
chain: CARTSRRKRYAGNASASA
7.5 min
  furin cleavage Z-score: 11.4 (active)
15 min
  furin cleavage Z-score: 13.5 (active)
30 min
  furin cleavage Z-score: 9.45 (active)

B6: FS-1274 (peptide)
chain: CARTSRRKRAAGNASASA
7.5 min
  furin cleavage Z-score: 10.3 (active)
15 min
  furin cleavage Z-score: 9.52 (active)
30 min
  furin cleavage Z-score: 6.92 (active)

B7: HC1462 (peptide)
chain: CAPLAVMGSSAGNASASA
7.5 min
  furin cleavage Z-score: 0.481 (inactive)
15 min
  furin cleavage Z-score: 1.18
30 min
  furin cleavage Z-score: -0.14 (inactive)

B8: HC898 (peptide)
chain: CAITLPQDAVAGNASASA
7.5 min
  furin cleavage Z-score: -0.191 (inactive)
15 min
  furin cleavage Z-score: -0.999 (inactive)
30 min
  furin cleavage Z-score: -1.58 (inactive)

B9: HC675 (peptide)
chain: CAITAYAQQTAGNASASA
7.5 min
  furin cleavage Z-score: -0.902 (inactive)
15 min
  furin cleavage Z-score: -0.292 (inactive)
30 min
  furin cleavage Z-score: -0.928 (inactive)

B10: HC654 (peptide)
chain: CAGADTAACGAGNASASA
7.5 min
  furin cleavage Z-score: -0.934 (inactive)
15 min
  furin cleavage Z-score: -0.244 (inactive)
30 min
  furin cleavage Z-score: -0.368 (inactive)

B11: HC206 (peptide)
chain: CACGWAGWLLAGNASASA
7.5 min
  furin cleavage Z-score: 0.181 (inactive)
15 min
  furin cleavage Z-score: -0.831 (inactive)
30 min
  furin cleavage Z-score: -0.0867 (inactive)

B12: HC1981 (peptide)
chain: CAENTTPCSGAGNASASA
7.5 min
  furin cleavage Z-score: -1.67 (inactive)
15 min
  furin cleavage Z-score: 0.267 (inactive)
30 min
  furin cleavage Z-score: -0.382 (inactive)

B13: HC1264 (peptide)
chain: CASAPSLKATAGNASASA
7.5 min
  furin cleavage Z-score: -1.75 (inactive)
15 min
  furin cleavage Z-score: -0.175 (inactive)
30 min
  furin cleavage Z-score: -1.74 (inactive)

B14: HC1762 (peptide)
chain: CAMEECSQQLAGNASASA
7.5 min
  furin cleavage Z-score: 1.29
15 min
  furin cleavage Z-score: 0.207 (inactive)
30 min
  furin cleavage Z-score: 0.503 (inactive)

B15: FS-1326 (peptide)
chain: CAGARRAKRKAGNASASA
7.5 min
  furin cleavage Z-score: 5.27 (active)
15 min
  furin cleavage Z-score: 5.92 (active)
30 min
  furin cleavage Z-score: 5.79 (active)

B16: HC1774 (peptide)
chain: CAMEECSQHKAGNASASA
7.5 min
  furin cleavage Z-score: -0.682 (inactive)
15 min
  furin cleavage Z-score: 0.0797 (inactive)
30 min
  furin cleavage Z-score: -0.301 (inactive)

B17: FS-1467 (peptide)
chain: CAMAARMKRKAGNASASA
7.5 min
  furin cleavage Z-score: 8.01 (active)
15 min
  furin cleavage Z-score: 8.75 (active)
30 min
  furin cleavage Z-score: 8.6 (active)

B18: FS-385 (peptide)
chain: CAVCPRMKRKAGNASASA
7.5 min
  furin cleavage Z-score: 6.36 (active)
15 min
  furin cleavage Z-score: 7.19 (active)
30 min
  furin cleavage Z-score: 7.64 (active)

B19: HC135 (peptide)
chain: CAEVVSSTWVAGNASASA
7.5 min
  furin cleavage Z-score: 0.7 (inactive)
15 min
  furin cleavage Z-score: -1.48 (inactive)
30 min
  furin cleavage Z-score: 0.771 (inactive)

B20: HC941 (peptide)
chain: CAVFTGLTHIAGNASASA
7.5 min
  furin cleavage Z-score: -1.4 (inactive)
15 min
  furin cleavage Z-score: 0.134 (inactive)
30 min
  furin cleavage Z-score: -1.78 (inactive)

B21: HC628 (peptide)
chain: CAQMVIIKLGAGNASASA
7.5 min
  furin cleavage Z-score: 1.18
15 min
  furin cleavage Z-score: -0.535 (inactive)
30 min
  furin cleavage Z-score: 0.271 (inactive)

B22: FS-450 (peptide)
chain: CAKKRRATRFAGNASASA
7.5 min
  furin cleavage Z-score: 1.73
15 min
  furin cleavage Z-score: 3.42
30 min
  furin cleavage Z-score: 4.38 (active)

B23: FS-1039 (peptide)
chain: CANPQRFDRIAGNASASA
7.5 min
  furin cleavage Z-score: -0.635 (inactive)
15 min
  furin cleavage Z-score: -0.196 (inactive)
30 min
  furin cleavage Z-score: 0.174 (inactive)

B24: FS-345 (peptide)
chain: CAKTNRKTRFAGNASASA
7.5 min
  furin cleavage Z-score: 1.94
15 min
  furin cleavage Z-score: 3.24
30 min
  furin cleavage Z-score: 4.81 (active)

B25: FS-1212 (peptide)
chain: CAIFKRKKRIAGNASASA
7.5 min
  furin cleavage Z-score: 3.24
15 min
  furin cleavage Z-score: 3.6 (active)
30 min
  furin cleavage Z-score: 5.56 (active)

B26: FS-183 (peptide)
chain: CAQNERSYRIAGNASASA
7.5 min
  furin cleavage Z-score: -0.223 (inactive)
15 min
  furin cleavage Z-score: 1.02
30 min
  furin cleavage Z-score: 0.628 (inactive)

B27: FS-1346 (peptide)
chain: CAILQRLKRIAGNASASA
7.5 min
  furin cleavage Z-score: 3.62 (active)
15 min
  furin cleavage Z-score: 3.86 (active)
30 min
  furin cleavage Z-score: 6.79 (active)

B28: HC2267 (peptide)
chain: CAFLEVVTSTAGNASASA
7.5 min
  furin cleavage Z-score: -1.17 (inactive)
15 min
  furin cleavage Z-score: -0.113 (inactive)
30 min
  furin cleavage Z-score: -1.92 (inactive)

B29: HC1539 (peptide)
chain: CARAFTEAMTAGNASASA
7.5 min
  furin cleavage Z-score: 0.545 (inactive)
15 min
  furin cleavage Z-score: -0.418 (inactive)
30 min
  furin cleavage Z-score: 0.0305 (inactive)

B30: HC868 (peptide)
chain: CAVAYYRGLDAGNASASA
7.5 min
  furin cleavage Z-score: 0.403 (inactive)
15 min
  furin cleavage Z-score: 1.75
30 min
  furin cleavage Z-score: -1.15 (inactive)

B31: HC336 (peptide)
chain: CAAHWGVLAGAGNASASA
7.5 min
  furin cleavage Z-score: -1.27 (inactive)
15 min
  furin cleavage Z-score: -1.2 (inactive)
30 min
  furin cleavage Z-score: -0.699 (inactive)

B32: FS-418 (peptide)
chain: CAEWLRKKRIAGNASASA
7.5 min
  furin cleavage Z-score: 0.96 (inactive)
15 min
  furin cleavage Z-score: 1.09
30 min
  furin cleavage Z-score: 1.3

B33: FS-443 (peptide)
chain: CAIQSRRKKIAGNASASA
7.5 min
  furin cleavage Z-score: 0.424 (inactive)
15 min
  furin cleavage Z-score: -0.328 (inactive)
30 min
  furin cleavage Z-score: 0.24 (inactive)

B34: FS-936 (peptide)
chain: CAKKRRKKRIAGNASASA
7.5 min
  furin cleavage Z-score: 3.69 (active)
15 min
  furin cleavage Z-score: 6.37 (active)
30 min
  furin cleavage Z-score: 7.05 (active)

B35: FS-625 (peptide)
chain: CASLHLKKRIAGNASASA
7.5 min
  furin cleavage Z-score: -0.694 (inactive)
15 min
  furin cleavage Z-score: -1.61 (inactive)
30 min
  furin cleavage Z-score: 0.811 (inactive)

B36: FS-806 (peptide)
chain: CAIYCRKKRIAGNASASA
7.5 min
  furin cleavage Z-score: 2.51
15 min
  furin cleavage Z-score: 0.629 (inactive)
30 min
  furin cleavage Z-score: 4.48 (active)

B37: HC2429 (peptide)
chain: CAYREVPCHRAGNASASA
7.5 min
  furin cleavage Z-score: 1.27
15 min
  furin cleavage Z-score: -0.258 (inactive)
30 min
  furin cleavage Z-score: -1.27 (inactive)

B38: HC375 (peptide)
chain: CACNDSLNTGAGNASASA
7.5 min
  furin cleavage Z-score: -1.58 (inactive)
15 min
  furin cleavage Z-score: 0.314 (inactive)
30 min
  furin cleavage Z-score: -2.54 (inactive)

B39: HC2063 (peptide)
chain: CAVVCCSMAYAGNASASA
7.5 min
  furin cleavage Z-score: 0.877 (inactive)
15 min
  furin cleavage Z-score: 1.72
30 min
  furin cleavage Z-score: 0.58 (inactive)

B40: FS-672 (peptide)
chain: CAKKIRGKRFAGNASASA
7.5 min
  furin cleavage Z-score: 6.75 (active)
15 min
  furin cleavage Z-score: 8.84 (active)
30 min
  furin cleavage Z-score: 7.44 (active)

B41: FS-410 (peptide)
chain: CADRSRGKRFAGNASASA
7.5 min
  furin cleavage Z-score: 7.7 (active)
15 min
  furin cleavage Z-score: 10.3 (active)
30 min
  furin cleavage Z-score: 8.8 (active)

B42: HC55 (peptide)
chain: CATTPSSGSWAGNASASA
7.5 min
  furin cleavage Z-score: -0.371 (inactive)
15 min
  furin cleavage Z-score: -0.739 (inactive)
30 min
  furin cleavage Z-score: -0.54 (inactive)

B43: HC94 (peptide)
chain: CAVVCCSMSYAGNASASA
7.5 min
  furin cleavage Z-score: 0.423 (inactive)
15 min
  furin cleavage Z-score: 0.141 (inactive)
30 min
  furin cleavage Z-score: 0.568 (inactive)
